hgDAF12 agonist: activates the H. glycines DAF-12 receptor ligand-binding domain | activation, % at 6.8 µM | HEK293 GAL4-hgDAF12 UAS-luciferase reporter, agonist luminescence; normalized to butyrate control | 1.8% of 370,000 active | AID 687014;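 active means activation above a cutoff set at the mean of all screened compounds plus 3 SD, cut at about 10% in these data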;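 further: 0% = DMSO wells and 100% = sodium butyrate wells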
DAX1 inh-1: inhibitors of DAX1 repression of SF-1 activated StAR promoter; HEK293T StAR-luciferase reporter, SF-1/DAX-1 repression relief; inhibition, % at 6.8 µM; 1.1% of 370,000 active;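 active means inhibition above the mean over all tested compounds plus 3 SD, cut at about 3.6% in these data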;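 further: 0% = DAX-1 cells with DMSO and 100% = cells lacking DAX-1 with DMSO; higher inhibition means more luminescence from relief of DAX-1 repression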
PolyA inhibitor: blocks polyadenylation in yeast reporter cells; S. cerevisiae SKY197-pL101 polyadenylation reporter, beta-gal luminescence; efflux-impaired pdr1/pdr3 knockout yeast; score 100 = 6 SD above DMSO; activity score, % at 12 µM; 0.02% of 300,000 active;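 active means lowest replicate activity score at least 50, where 100 means six control SD above control mean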;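 further: yeast exposed to compound for 9 h at 30 °C; higher score means more reporter readthrough which indicates perturbed polyadenylation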
ssDAF12 agonist: activators of S. stercoralis DAF-12 nuclear receptor; HEK293 ssDAF-12/GRIP1 lit1-tk-luc reporter, luminescence; % of 3 µM dafachronic acid response; activation, % at 6.8 µM; 1% of 370,000 active; AID 652126;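 active means activation above the mean over all tested compounds plus 3 SD, cut at about 0.9% in these data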;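 further: 0% = DMSO-only wells and 100% = 3 µM delta7-dafachronic acid wells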
hcDAF12 agonist: activators of H. contortus DAF-12 nuclear receptor; HEK293 hcDAF-12 lit1-tk-luc reporter, luminescence; 0% DMSO, 100% Δ7-dafachronic acid; activation, % at 6.8 µM; 1.4% of 370,000 active;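 active means activation above the mean of all tested compounds plus 3 SD, cut at about 5.5% in these data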;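 further: 100% = response to 3 µM Δ7-dafachronic acid high control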
DAX1 inh-2: inhibitors of human orphan nuclear receptor DAX1 (NR0B1). 0.99% of 340,000 active. inhibition, % at 6.75 µM. AID 504766. P51843. HEK293 Gal4-DAX1 luciferase reporter, luminescence;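 active means inhibition above the mean over all tested compounds plus 3 SD, cut at about 4.2% in these data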;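 further: 0% = DAX1-transfected cells with DMSO and 100% = empty-vector control cells with DMSO; inhibition shows as a rise in luminescence from relieved DAX1 repression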
Target sequence (P51843 207-470 limits assumed): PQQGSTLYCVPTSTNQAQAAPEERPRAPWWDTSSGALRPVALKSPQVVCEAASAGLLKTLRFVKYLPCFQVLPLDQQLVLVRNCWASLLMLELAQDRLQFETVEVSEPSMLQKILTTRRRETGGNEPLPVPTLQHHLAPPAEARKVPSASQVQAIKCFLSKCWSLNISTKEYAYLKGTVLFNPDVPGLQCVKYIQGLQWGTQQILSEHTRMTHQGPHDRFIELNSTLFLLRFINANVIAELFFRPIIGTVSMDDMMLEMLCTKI
hgDAF12 ag: confirmation of H. glycines DAF-12 agonists. shares compounds with hgDAF12 agonist. HEK293 GAL4-hgDAF12 luciferase reporter, agonist mode; percent of butyrate response. activation, % at 6.8 µM. 80% of 3,300 active;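 active means mean activation over triplicate wells above the hit cutoff derived from the earlier primary screen, cut at about 11% in these data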;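 further: 0% = DMSO low control and 100% = 2 mM sodium butyrate high control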
LXRb DAF12 ctr: activates human LXR-beta, counter-screen for DAF-12 agonists; shares compounds with hgDAF12 agonist; HEK293 Gal4-LXR luciferase reporter, 24 h; activation, % at 6.8 µM; 3,300 tested, under 10 active;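 active means mean activation of the triplicate above a set limit carried over from the primary screen, none filed active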
Target sequence (P55055 whole entry, looked up, the tested form may be a part): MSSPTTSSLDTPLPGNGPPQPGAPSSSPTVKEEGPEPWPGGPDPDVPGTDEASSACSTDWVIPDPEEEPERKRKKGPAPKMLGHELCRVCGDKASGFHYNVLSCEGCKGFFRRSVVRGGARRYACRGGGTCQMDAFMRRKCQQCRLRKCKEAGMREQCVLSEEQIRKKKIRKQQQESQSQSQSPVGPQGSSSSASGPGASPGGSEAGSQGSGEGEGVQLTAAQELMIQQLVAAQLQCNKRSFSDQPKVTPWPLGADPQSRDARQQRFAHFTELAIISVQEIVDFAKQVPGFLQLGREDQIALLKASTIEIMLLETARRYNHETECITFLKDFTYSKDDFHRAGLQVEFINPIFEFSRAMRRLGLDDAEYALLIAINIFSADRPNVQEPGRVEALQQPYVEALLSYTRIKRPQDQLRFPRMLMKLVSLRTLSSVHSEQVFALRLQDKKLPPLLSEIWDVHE
An asterisk follows results filed as active; ? = inconclusive; / = no result shown. The list is not random: actives were taken first. Their share in the collection is about 4.1%.

SMILES	hgDAF12 agonist	DAX1 inh-1	PolyA inhibitor	ssDAF12 agonist	hcDAF12 agonist	DAX1 inh-2	hgDAF12 ag	LXRb DAF12 ctr
COC(=O)[C@]12C[C@H](CC(=O)NCCCCc3ccccc3)C(=O)N(Cc3ccccc3)C1=C[C@H](C(C)C)O[C@@H]2C1CC1	-1.9	0.5	/	-1.5	-1.3	/	/	/
COc1ccc(NC(=O)/C=C/c2ccccc2)c([N+](=O)[O-])c1	15.6*	2.0	-5.2	-0.1	2.5	1.5	12.0*	0.5
COc1ccc(Cc2c(-c3ccc(F)cc3)nc3ccc(Br)cn23)c(C)c1	13.6*	0.2	/	0.4	2.4	/	7.6	0.4
O=C(Nc1ccc(Cl)cc1Cl)C1=Cc2ccccc2OC1	14.4*	3.2	-9.5	0.3	5.2	3.0	17.6*	1.1
C/C(CC(=O)Nc1ccc(Cl)cc1C(F)(F)F)=N\NC(N)=S	-0.6	-0.6	-1.6	-1.5	-0.2	/	/	/
COc1ccccc1N1CCN(S(=O)(=O)c2ccc3c(c2)n(C)c(=O)c(=O)n3C)CC1	-1.9	-0.6	/	-0.8	-5.2	/	/	/
COc1cccc(/C=C2\CC3(OC(=O)C4CCCC4)CCCN2C3)c1 (centres undefined)	-3.5	0.2	/	-1.0	-2.0	/	/	/
COC(=O)[C@]12C[C@H](CC(=O)N3CCCCC3)C(=O)N(Cc3ccco3)C1=C[C@H](C1CCCC1)O[C@@H]2C	3.1	-0.5	/	-1.1	-0.1	/	/	/
O=C(O)c1cccc(N/N=C/C2=C(Cl)c3cc(Cl)ccc3SC2)c1	16.0*	3.5	-22.4	1.4*	5.4	-0.2	18.7*	0.8
Cc1nn(C(=O)c2cccs2)c(N)c1-c1ccccc1	15.0*	3.7*	-0.1	-0.5	4.7	3.1	16.6*	0.5
Cc1ccccc1/C=N\NC(=O)c1csnn1	14.5*	2.1	7.0	-0.7	3.0	1.0	3.2	0.2
CC(C)OCCCNC(=O)C(Cc1ccccc1)NS(=O)(=O)c1ccc2c(c1)CCC(=O)N2 (centres undefined)	-2.5	0.0	-7.3	-1.5	1.2	0.8	/	/
Cc1c(C(=O)N2CCN(Cc3cccs3)CC2)oc2ccccc12	-0.6	0.4	/	-1.5	-0.5	0.0	/	/
Cc1nccn1-c1ccc(NC(=O)[C@@H](Cc2ccccc2)NC(=O)[C@H]2O[C@@H](n3ccc(=O)[nH]c3=O)[C@H](O)[C@@H]2O)cc1	5.7	0.3	/	-0.8	-1.7	/	/	/
c1cncc(Nc2nc(-c3ccncc3)cs2)c1	1.8	-1.3	1.7	-1.4	0.4	2.4	/	/
Cc1ccc(NC(=O)c2c(C)noc2C)cc1	-1.9	0.2	9.4	-0.9	-0.2	0.7	/	/
CCn1c(O)c(/C=C2\C=Nc3ccccc32)sc1=Nc1ccc(C)cc1	1.3	0.3	-7.6	-1.9	-1.4	0.4	/	/
COc1c(Cl)cccc1-c1cn2ccc(C)cc2n1	13.6*	3.3	2.1	1.3*	6.4*	3.7	15.4*	1.0
Cn1cnnc1SCC(=O)Nc1ccc2nc(SCc3ccccc3F)sc2c1	13.2*	0.8	-0.7	-0.7	1.2	1.8	12.6*	0.4
c1ccc(OCCSc2nnnn2-c2ccccc2)cc1	16.0*	2.6	0.5	0.2	4.0	1.6	19.4*	0.8
COCCCNc1nccn2ccnc12	-0.3	0.2	/	-1.0	-0.9	/	/	/
Cc1csc(NC(=O)CSc2nsc(SCC(=O)Nc3nc(C)cs3)c2C#N)n1	17.9*	3.0	9.1	0.1	3.8	1.8	14.9*	0.8
COC(=O)C1=C(C)N(Cc2ccc(C(F)(F)F)cc2)C(=NCc2ccccc2C(F)(F)F)NC1c1ccc(Cl)cc1 (centres undefined)	-1.1	0.9	/	-1.4	-0.7	/	/	/
COc1ccccc1OCc1cc(-c2ccccc2)no1	14.3*	3.6*	-19.0	-0.7	5.7*	1.9	11.3*	0.5
CN1CCN(/C=N/c2sc3c(c2C#N)CCCCC3)CC1	18.9*	1.3	1.9	0.9	6.4*	6.8*	18.7*	0.8
SMILES	hgDAF12 agonist	DAX1 inh-1	PolyA inhibitor	ssDAF12 agonist	hcDAF12 agonist	DAX1 inh-2	hgDAF12 ag	LXRb DAF12 ctr
C/C(CC(=O)Nc1ccc(Cl)cc1C(F)(F)F)=N\NC(=O)c1cccs1	14.1*	1.8	6.2	0.3	5.4	8.6*	4.8	0.1
COc1cc(Cl)ccc1OCc1cc(C(=O)N2CCN(C)C(=O)[C@@H]2C)no1	14.5*	2.6	/	-0.4	5.8*	3.2	13.0*	0.5
CCCCN(C(=O)C(C)N1C(=O)c2ccccc2C1=O)c1c(N)n(CC(C)C)c(=O)[nH]c1=O (centres undefined)	1.5	-0.3	/	-1.1	-1.4	0.8	/	/
COc1ccc(C2N=C(c3ccccc3)NO2)cc1OC (centres undefined)	13.6*	1.6	24.4	0.6	6.1*	5.9*	12.2*	0.6
O=c1nc(N/N=C/c2c[nH]c3ccccc23)cn[nH]1	16.7*	2.7	-8.4	0.5	3.6	-1.0	13.2*	0.6
COc1ccccc1CN1CCN(Cc2nc(-c3cccs3)no2)CC1	3.5	1.4	?	-0.8	1.0	-0.4	/	/
Fc1ccccc1CSc1ccc(-c2ccco2)nn1	16.5*	4.1*	/	-0.3	2.1	3.5	15.2*	0.7
COc1ccc(-c2cc(=O)c3cc(C)ccc3[nH]2)cc1	15.7*	2.7	-6.4	0.7	5.7*	-0.5	16.0*	0.8
CCN(CC)C(=O)CSc1nnc(-c2ccccc2)o1	18.1*	2.2	0.3	-1.0	2.4	0.8	12.2*	0.4
Nc1nccc(-c2cc(-c3ccc(Cl)cc3Cl)no2)n1	14.8*	2.5	-18.3	1.9*	5.7*	10.1*	19.6*	1.0
CCN1CCN(c2ccc(S(=O)(=O)N3CCOCC3)cc2NC(=O)c2sccc2C)CC1	-0.3	-0.2	-1.5	-1.1	-0.1	1.2	/	/
O=C(COc1ccccc1Cl)Nc1ccc2c(c1)OCO2	13.4*	1.5	6.9	0.5	6.0*	1.2	12.1*	0.7
CC[C@@]1(C(=O)OC)N[C@H](CN(C)C(=O)Nc2ccc(OC)cc2)[C@@H]2C(=O)N(Cc3ccccc3)C(=O)[C@@H]21	13.8*	0.5	/	-0.3	-0.2	0.1	5.7	0.1
COc1cccc(C(=O)NC(=S)Nc2ccc(N(C)C)cc2)c1	18.3*	0.6	0.2	-0.6	-0.3	0.4	12.4*	0.4
O=C(O)c1ccc(/C=N/NC(=O)c2ccc(F)cc2)cc1	-1.0	0.1	1.0	-0.9	0.8	1.1	/	/
COc1cccc(C(=O)Nc2ccc(C3CC3(Cl)Cl)cc2)c1 (centres undefined)	18.8*	2.6	8.5	1.2*	2.0	0.2	17.8*	0.7
Brc1ccc2nc(-c3ccc(CN4CCC5(CC4)CNc4ccccc45)cc3)c(-c3ccccc3)nc2c1	3.8	-0.1	/	0.1	1.1	/	/	/
Cc1nnc(NC(=O)c2cc3ccccc3o2)s1	7.2	1.2	-9.9	-0.4	3.9	1.9	/	/
